Only a selection was taken, and hits are over-represented in it overall.
p53 reactivation = mutant p53 re-activation in reporter cells; 0.063% of 320,000 active; H1299 p53-A138V BP100-luciferase reporter, luminescence, 24 h; Potency, µM (top dose mostly 92.2 µM), without a hit: at the highest dose activity change, positive = activation, usual class: activators; also: % of control where 0% means no effect; nearly all actives have a fitted effect of over 45% in size
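H1299 (p53-null), stable ts p53-A138V + BP100-Luc; 1000 cells/well, Opti-MEM/10% FBS; cpd 4 pt, 1:5; 24 h, 37 deg C, 5% CO2; detection reagent 10 min RT; luminescence.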
MmCpn inh = M. maripaludis TRiC chaperonin inhibition; purified Mm-Cpn ATPase, ADP Transcreener TR-FRET; Potency, µM (titrated, usually from 76.9 µM), for the others: at the highest dose activity, negative = inhibition, hits mostly inhibitors; 0.031% of 330,000 active; AID 504842; also: % is scaled to controls: 0 for no effect and ±100 for the full control effect; nearly all actives have a fitted effect of over 80% in size
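ATP (10 uM final) was added to archaeal chaperonin (25 nM final) after 10 min exposure to test compound at 37°C; after 30 min further incubation, ADP was detected by competitive TR-FRET.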
Integrin act MD = integrin-mediated muscular dystrophy alleviation activation | alpha7betagal myoblasts, beta-gal FDG fluorescence, 48 h | Potency, µM (titrated, usually from 38.3 µM), inactives show at the highest dose activation, actives largely listed as activators | 0.064% of 350,000 active | AID 624291;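 also: 100% = response of the positive control SU9516; nearly all actives have a fitted effect of over 60% in size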
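alpha7betagal+/- myoblasts (passage 13, 250/well) treated 48 h at 37C with compounds at 1:260 dilution of DMSO stock. Lysed, then beta-galactosidase activity read as FDG fluorescence (ex 480/em 540) after 30 min, with pre-read for autofluorescence.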
ClpP mod = qHTS Assay for Activators of ClpP; purified B. subtilis ClpP, FRET peptide cleavage, 20 min; Potency, µM (highest dose often 57.5 µM), for inactives: top-dose activity change, negative = active; 1.9% of 340,000 active; active = well fitted falling curve with a large enough effect; inconclusive = small, poorly fitted or top-dose-only effect; inactive = no such curve, though single readings can be large or run the other way; also: the source files actives as falling curves though it sought activators and does not explain the sign; nearly all actives have a fitted effect of over 65% in size
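Purified B. subtilis ClpP, 10 microg/mL final in Tris/HCl pH8 with KCl, BSA, glycerol and Tween-20, cleaved an Abz/nitrotyrosine-quenched decapeptide. Fluorescence (ex 320, em 430) was read at 0 and 20 min at room temperature. Delta was normalized to 5.8 microM ADEP and DMSO/no-enzyme controls.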
USP2a block = inhibitors of human ubiquitin-specific protease USP2a. O75604. USP2 core, Ub-CHOP2 coupled fluorogenic reporter, 485/531. Potency, µM (doses to about 38.3 µM), for inactives: at the top dose activity change, negative = inhibition, usual class: inhibitors. 0.01% of 330,000 active. AID 463254;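 also: plate controls were DMSO wells for no effect and full inhibition by NEM control for full effect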
Target sequence (O75604 whole entry, looked up): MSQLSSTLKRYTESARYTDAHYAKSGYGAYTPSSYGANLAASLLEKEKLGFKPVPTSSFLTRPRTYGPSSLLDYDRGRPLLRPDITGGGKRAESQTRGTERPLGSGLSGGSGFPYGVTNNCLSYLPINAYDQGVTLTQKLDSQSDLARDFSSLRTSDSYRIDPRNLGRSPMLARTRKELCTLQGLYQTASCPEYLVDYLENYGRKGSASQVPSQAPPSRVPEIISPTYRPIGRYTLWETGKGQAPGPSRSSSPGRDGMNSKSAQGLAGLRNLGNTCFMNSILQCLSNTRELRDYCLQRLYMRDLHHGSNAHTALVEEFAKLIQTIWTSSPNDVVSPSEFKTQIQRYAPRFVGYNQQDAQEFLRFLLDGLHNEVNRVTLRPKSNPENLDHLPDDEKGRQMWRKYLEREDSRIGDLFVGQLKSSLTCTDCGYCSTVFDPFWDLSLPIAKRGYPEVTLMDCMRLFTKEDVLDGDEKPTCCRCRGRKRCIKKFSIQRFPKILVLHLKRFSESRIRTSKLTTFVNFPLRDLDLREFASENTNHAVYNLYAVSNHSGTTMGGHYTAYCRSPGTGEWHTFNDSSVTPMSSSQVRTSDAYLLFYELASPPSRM
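Deubiquitinase activity read as fluorescence (485/531 nm) after Ub-CHOP2 cleavage activates the enterokinase reporter on its substrate; USP2 core 10nM, Ub-CHOP2 and substrate 25nM each, 30min compound preincubation then 60min RT; data normalized to NEM, curves fitted.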
Eya2 inh = inhibitors of human Eya2 phosphatase activity; recombinant Eya2, OMFP fluorescence dephosphorylation (OMFP is methylfluorescein phosphate); O00167; Potency, µM (top dose mostly 76.9 µM), inactives show top-dose activity, negative = inhibition, hits mostly inhibitors; 0.006% of 330,000 active; also: % is scaled to controls: 0 for no effect and ±100 for the full control effect
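Eya2 protein (added as 0.2 uM solution) was preincubated with compound for 10 min at ambient temperature in 50 mM HEPES pH 7.5, 50 mM NaCl, 5 uM MgCl2, 0.05% BSA, 1 mM DTT. OMFP (added at 50 uM) then reacted 10 min; fluorescence read at 485/525 nm.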
* = called active by the depositor; ? = inconclusive; . = not tested or not shown; ! = not confirmed by another sample; [ ] = dose if it differs, or a comment. Unless noted, calls follow the shape of the dose curve; as a rule, active = well fitted curve in the direction sought with a large enough effect; inconclusive = small, poorly fitted or top-dose-only effect, or another doubt; inactive = no such curve, though single readings can be large; an effect the other way counts as inactive or inconclusive. Potency is read from the fitted curve at half-maximal effect.

SMILES	p53 reactivation	MmCpn inh	Integrin act MD	ClpP mod	USP2a block	Eya2 inh
CC(C)Oc1ccc(CNC(=O)c2ccc(NC(=O)N3CC(C)Sc4ccccc43)cc2)cc1 (centres undefined)	.	.	.	-2%	.	.
CCOC(=O)CN1C(=O)C(CC)Oc2ccccc21 (centres undefined)	13%	2%	0%[7.66 µM]	0%	-1%	8%
CCCC(=O)N1N=C(c2ccccc2)CC1c1cn(C)c2ccccc12 (centres undefined)	8%	-1%	4%	?	-7%	-3%
CO/S(=N\S(=O)(=O)c1ccc(Cl)cc1)c1ccc([N+](=O)[O-])cc1 (centres undefined)	.	.	.	.	.	13%
CC1CCc2cc(F)cc3c2N1C(=O)C(C(=O)Nc1cnccn1)C3=O (centres undefined)	.	.	.	-3%	.	.
CN(C)c1nc2sc3c(c2c(=O)n1C)CC(C)(C)OC3	14%	-1%	7%	-8%	2%	11%
CCOc1ccc(C(=O)NCc2ccco2)cc1	9%	1%	-22%	-1%	-2%	23%[15.4 µM]
Cc1sc(-c2cc3ccccc3oc2=O)nc1-c1ccc(Cl)cc1	.	.	.	32µM*	.	.
COc1ccc(CC(=O)N/N=C(\C)c2cccc(NC(=O)C3CC3)c2)cc1	.	1%	13%	-1%	1%	16%
O=C(NCc1ccccc1)Nc1cccn(Cc2cccc(F)c2)c1=O	?	-30%	-2%	35µM*	0%	-15%
CCN(CC)CCN(Cc1cc2cc3c(cc2[nH]c1=O)OCCO3)C(=O)NC1CCCCC1	29%	-3%	-28%	25µM*	2%	-4%
Cc1ccc(CNc2oc(-c3ccco3)nc2C#N)cc1	-2%	-5%	-19%	16µM*	0%	-4%
Cc1ccc(-n2nc(C(=O)Nc3ccc(Br)cc3C)c(=O)n(C)c2=O)cc1	.	.	.	-5%	.	.
CCc1nc2ccc(C(=O)NCCc3ccc(OC)cc3OC)cc2nc1CC	.	.	.	32µM*	.	.
CC(C)(C)NC(=O)Cn1cc(S(=O)(=O)Cc2ccccc2Cl)c2ccccc21	.	.	.	0%	.	.
CCc1ccc(C2C(C#N)=C(N)SC(N)=C2C#N)s1	17%	35µM*	-10%	-4%	?	?
O=C(c1ccc2c(c1)OCO2)C1CCCN(Cc2cccn2-c2cccnc2)C1 (centres undefined)	-3%	3%	18%	35µM*	3%	4%
O=C(O)C1Cc2[nH]cnc2C(c2ccccc2O)N1 (centres undefined)	3%	-1%	4%	28µM*	5%	4%
CCCc1nc(N2CCOCC2)c(C#N)c2c1CCCC2	3%	0%	-22%	32µM*	0%	-3%
O=c1cc(CN2CCCCC2)c2c(ccc3ccccc32)o1	.	.	.	-20%	.	.
COc1cc(/C=C/c2cc[n+](C)c3ccccc23)cc(OC)c1OC	.	.	.	0%	.	.
CCS(=O)(=O)Nc1cccc(-c2nc3cccnc3s2)c1	9%	-2%	-9%	-2%	3%	5%
Cc1cc(C)c2c(=O)c3c(oc2c1)C(=O)N(Cc1ccc(F)cc1)C3c1cccc(O)c1 (centres undefined)	.	.	.	1%	.	.
COc1ccc(S(=O)(=O)N(Cc2ccccc2)c2ccccc2C(=O)Nc2ccccc2C(=O)NCc2ccco2)cc1	1%	-5%	24%	22µM*	0%	0%
CC1CCN2c3ccccc3CC3(C(=O)OC(C)(C)OC3=O)C2C1 (centres undefined)	.	.	.	4%	.	.
SMILES	p53 reactivation	MmCpn inh	Integrin act MD	ClpP mod	USP2a block	Eya2 inh
Oc1ccc(Cl)cc1C1C=C(c2ccc3c(c2)OCO3)NC(c2ccc(Br)cc2)N1 (centres undefined)	.	.	.	-14%	.	.
COCCNc1nc(CSc2ccccc2)nc2sc(C)c(C)c12	-31%	1%	-1%	28µM*	-1%	-10%
CC(=O)N1N=C(c2ccc(C(C)(C)C)cc2)OC1(C)C	15%	-2%	-32%	32µM*	2%	-2%
CCCc1ccc(-c2cc(C(=O)NCCc3ccc(S(N)(=O)=O)cc3)c3ccccc3n2)cc1	1%	-4%	-10%[7.66 µM]	32µM*	-7%	1%
N#Cc1c(NCCN)nc(NCc2ccccc2)c2c1CCN(Cc1ccccc1)C2	-3%	-1%	-21%	29%	-11%	-8%
Oc1c(C(c2ccccc2F)N2CCC3(CC2)OCCO3)sc2nc(-c3ccco3)nn12 (centres undefined)	.	.	.	4%	.	.
CC(=O)Nc1ccc(-c2cc(-c3ccccc3)nc(-c3ccccc3)n2)cc1	-8%	-1%	21%	28µM*	4%	6%
O=C(COC(=O)c1ccccc1-n1cnnn1)c1ccccc1	17%	-5%	6%	.	-1%	-25%
COc1ccc(NC(=O)c2cc(Cl)ccc2Cl)c([N+](=O)[O-])c1	-10%	1%	2%	28µM*	-1%	8%
Cc1csc(NC(=O)c2ccco2)n1	-6%	0%	12%	22µM*	-1%	13%
CCC1(C)Cc2ccccc2-c2nc3n(c(=O)c21)CC(C(=O)O)S3 (centres undefined)	-16%	-2%	1%	25µM*	-5%	-3%
O=C(CNC(=S)N(Cc1ccccc1)Cc1cccnc1)NC1CC1	-10%	-1%	12%	25µM*	5%	3%
COc1cc(OC)c(OC)cc1/C=c1\[nH]c(=O)/c(=C/c2cc(OC)c(OC)cc2OC)[nH]c1=O	.	.	.	3%	.	.
O=C(CCc1ccccc1)NC(=S)Nc1ccc(S(=O)(=O)N2CCOCC2)cc1	8%	0%	-5%	10µM*	0%	3%
N#Cc1c(N)n(CCc2ccc(F)cc2)c2nc3ccccc3nc12	1%	-1%	-5%	32µM*	2%	0%
CCOc1ccc(C(=O)Nc2cc3c(cc2N2CCCC2)n(C)c(=O)c(=O)n3C)cc1OCC	.	.	.	28µM*	.	.
COc1cc(OC)c(/C=C/c2ccc3ccccc3[n+]2C)c(OC)c1	.	.	.	0%	.	.
Cc1c(Cl)cccc1NC(=O)c1ncn(-c2ccccc2)n1	.	.	.	0%	.	.
NS(=O)(=O)c1ccc(CCNC(=O)C2CCCN2C(=O)OCc2ccccc2)cc1 (centres undefined)	6%	3%[15.4 µM]	23%	32µM*	2%	-4%
CC(C)OC(=O)CSc1nc(N)c(C#N)c(-c2ccco2)c1C#N	-2%	?	-9%	20µM*	5%	-8%
Cc1ccccc1CNC(=O)Cc1ccc(NC(=O)N2CCCCc3ccccc32)cc1	.	.	.	-1%	.	.
COC(=O)c1ccc(Cn2cnc3c(sc4nc(N5CCOCC5)c5c(c43)CCCC5)c2=O)o1	4%	-14%	-28%	28µM*	0%	-16%
COC(=O)[C@H](C)NS(=O)(=O)C1CC1	.	.	.	0%	.	.
CC1CCc2nc(-c3cc4ccc(O)cc4oc3=O)sc2C1 (centres undefined)	.	.	.	5%	.	.
COCCNc1nc(-c2ccccc2F)c2sc(-c3ccccc3)cc2n1	.	.	.	32µM*	.	.
Cc1ccc(S(=O)(=O)N2CCN(c3nc(-n4cccn4)nc4ccccc34)CC2)cc1	.	.	.	-6%	.	.
c1ccc(N2CC3COc4ccccc4C3=N2)cc1 (centres undefined)	.	.	-8%	25µM*	.	.
Nc1nsc2ccccc12	-37%	0%	-50%	32µM*	2%	12%

Screening results as filed in PubChem.
